Measured values as given in PubChem BioAssay (EPA / NIEHS).
Records with an inconclusive call do not appear. Active and inactive are the calls of the source. Rule for the calls: active = hit-call score of the fitted dose curve at least 0.9, where 1 is the maximum; inconclusive = response in the unintended direction; inactive = score below 0.9.

Biological target: human Retinoic Acid Receptor gamma (RARg), RARG (gene 5916) (UniProt P13631)
Assay: ATG_RARg_TRANS: Attagene TRANS-FACTORIAL HepG2 Assay for human Retinoic Acid Receptor gamma (RARg) (AID 2283009)
Description: ATG_TRANS is a cell-based, multiplexed-readout assay that uses HepG2, a human liver cell line, with measurements taken at 24 hours after chemical dosing in a 24-well plate.ATG_RARg_TRANS is one of 30 assay component(s) measured or calculated from the ATG_TRANS assay. It is designed to make measurements of mRNA induction, a form of inducible reporter, as detected with fluorescence intensity signals by Reverse transcription polymerase chain reaction (RT-PCR) and Capillary electrophoresis technology.Data from the assay component ATG_RARg_TRANS was analyzed into 1 assay endpoint. This assay endpoint, ATG_RARg_TRANS, was analyzed in the positive analysis fitting direction relative to DMSO as the negative control and baseline of activity. Using a type of inducible reporter, measures of mRNA for gain-of-signal activity can be used to understand the reporter gene at the transcription factor-level as they relate to the gene RARG. Furthermore, this assay endpoint can be referred to as a primary readout, because this assay has produced multiple assay endpoints where this one serves a reporter gene function. To generalize the intended target to other relatable targets, this assay endpoint is annotated to the nuclear receptor intended target family, where the subfamily is non-steroidal.
Human liver HepG2 cells are transiently transfected with multiple reporter transcription units (MRTUs) in 6-well plates using FuGene 6 reagent (Roche; 3 ml FuGene/1 mg DNA). The MRTU constructs are regulated by a cis-regulating element (promoter). […] A major difference between the CIS and TRANS system is that in CIS activities of endogenous TFs are measured, whereas the TRANS assay evaluates changes in activities of exogenous, chimeric NR-Gal4 proteins. […] At the end of 24 hour incubation, total RNA was isolated using TriZol reagent (Invitrogen). The isolated RNA is then reverse-transcribed using oligo(dT) primer and Mo-MLV reverse transcriptase (Invitrogen) with DNAse I (Ambion) treatment for 30 min. The one-tenth of the produced cDNA was amplified by PCR using Taq DNA polymerase (Invitrogen) and two reporter sequence-specific primers. The PCR products were fluorescently labeled by primer extension with 6-arboxyfluorescein (6-FAM) 5'-labeled reporter sequence-specific primer (2 min at 95 C, 20 s at 68 C and 10 min at 72 C) and these products were digested with 5U of HpaI (New England Biolabs) for 2h at 37 C. […] The raw capillary electrophoresis data was processed using Attagraph software (Attagene).

Chain of human Retinoic Acid Receptor gamma (RARg), RARG (gene 5916) (P13631 whole entry, looked up): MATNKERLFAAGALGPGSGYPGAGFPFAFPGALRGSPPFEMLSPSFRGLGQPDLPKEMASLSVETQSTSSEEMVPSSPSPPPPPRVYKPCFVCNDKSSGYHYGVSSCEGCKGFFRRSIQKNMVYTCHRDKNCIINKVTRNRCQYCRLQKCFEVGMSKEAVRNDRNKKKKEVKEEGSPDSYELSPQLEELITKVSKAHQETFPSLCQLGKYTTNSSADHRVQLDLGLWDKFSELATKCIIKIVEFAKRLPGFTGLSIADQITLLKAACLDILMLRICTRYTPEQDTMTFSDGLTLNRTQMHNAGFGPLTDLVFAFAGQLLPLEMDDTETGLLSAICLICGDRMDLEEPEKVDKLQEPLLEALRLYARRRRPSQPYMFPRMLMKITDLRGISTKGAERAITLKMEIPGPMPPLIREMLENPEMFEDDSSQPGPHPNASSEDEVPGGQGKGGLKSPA

SMILES | outcome
c1ccc2c(c1)-c1cccc3cccc-2c13 | inactive
[As]#[In] | inactive
O=C(O)C1C2CCC(O2)C1C(=O)O (stereo not given) | inactive
CCOc1cccc(C2(N3CCN(c4ccccc4)CC3)CCC(C)CC2)c1 (stereo not given) | inactive
O=C(Oc1ccc(Br)cc1)N1CCN2CCC1CC2 | inactive
Nc1ccc(Oc2ccc(N)cc2)cc1 | inactive
Cc1ccc(N=C=O)cc1N=C=O | inactive
CCOC(=O)[C@]1(c2ccccc2)Oc2ccccc2[C@@H]1N | inactive
CCCCCCCCCCCCCN1CC(C)OC(C)C1 (stereo not given) | inactive
O=P(OCCCl)(OCCCl)OCCCl | inactive
Cc1cccc(N)c1N | inactive
CC(C)(OOC(C)(C)c1ccccc1)c1ccccc1 | inactive
Nc1ccc(N=Nc2ccccc2)cc1 | inactive
ClC1=C(Cl)C2(Cl)C3C(Cl)C=CC3C1(Cl)C2(Cl)Cl (stereo not given) | inactive
CC(O)CCO (stereo not given) | inactive
Nc1ccc(Cl)cc1N | inactive
Nc1cc(Cl)cc(C(=O)O)c1Cl | inactive
C1=Cc2cccc3cccc1c23 | inactive
O=Cc1ccco1 | inactive
Cc1cc(N=Nc2ccccc2C)ccc1N | inactive
N#CC(Br)(Br)C(N)=O | inactive
O=[N+]([O-])C(Br)(CO)CO | inactive
COC(=O)Nc1nc2ccccc2[nH]1 | inactive
Oc1ccc2ccc3cccc4ccc1c2c34 | inactive
CCNS(=O)(=O)C(F)(F)C(F)(F)C(F)(F)C(F)(F)C(F)(F)C(F)(F)C(F)(F)C(F)(F)F | inactive
Cc1ccc(N)c(N)c1 | inactive
ClCCOCCCl | inactive
CC(C)(C)C(O)(CCc1ccc(Cl)cc1)Cn1cncn1 (stereo not given) | inactive
OCCCl | inactive
CS(=O)(=O)NC(=O)c1cc(Oc2ccc(C(F)(F)F)cc2Cl)ccc1[N+](=O)[O-] | inactive
